# Hits are enriched below; roughly 5.4% of the tested compounds scored in any of these assays.
# MIN6 prolif: induces beta-cell replication in MIN6 cells; MIN6 cells proliferation, ATPlite luminescence, 48 h; cells starved in 0.2% serum; 100% = growth in 10% serum; proliferation, % at 10 µM; hit rate 0.29% among 330,000; AID 2380;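 active = compounds whose signal lies at least 3.5 SD above the mean of all wells on their plate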;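 also: 0% = DMSO-treated cells in low-serum medium and 100% = 10% serum control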
# ALR H2O2 inh: blocks human ALR sulfhydryl oxidase activity | P55789 | purified ALR, DTT oxidation, H2O2 HRP-luminol luminescence | inhibition, % (no concentration beside the values) | hit rate 3.8% among 290,000 | AID 485317;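 active = mean replicate inhibition above about 79%, with every replicate also reaching it, limit read from the data; inconclusive = only one of the two criteria met; inactive = mean below limit and not every replicate reaching it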
# Exocytosis inh: blocks lytic granule exocytosis; hit rate 0.66% among 360,000; inhibition, % at 10 µM; AID 651702; TALL-104 LAMP-1 surface exposure, flow cytometry; cells stimulated with thapsigargin and PMA;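 active = inhibition above about 55%, limit read from the data; inconclusive = no clear call, values can overlap the other calls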
# PfM18AAP inh: PfM18AAP enzyme inhibition; hit rate 1.2% among 290,000; recombinant PfM18AAP, H-Glu-NHMec fluorogenic cleavage; inhibition, % at 7.35 µM; AID 1822;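 active = inhibition above the campaign mean inhibition over all tested compounds plus 3 SD, cut at about 28% in these data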;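 also: 0% = plate median of test compound wells and 100% = 2 mM ZnCl2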
# SMARCA2 activ: SMARCA2 function activation, primary screen; activation, % at 9.1 µM; hit rate 1% among 370,000; AID 652017; MG213 cells, MMTV-luciferase reporter, dexamethasone, overnight; in the data active = activation above about 7.8%;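 also: 0% = vehicle wells and 100% = reference activator wells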
# JMJD2C inh: blocks human GASC-1 demethylase activity | hit rate 0.069% among 330,000 | inhibition, % at 2.35 µM | Q9H3R0 | GST-JMJD2C(1-420) H3K9me3 demethylation, DELFIA europium;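 active = more than half of a compound's replicate wells show inhibition beyond 50%, single wells judged on their own value; inconclusive = some, but no more than half, of replicates pass 50% inhibition; inactive = no replicate passes 50% inhibition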;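 also: signal counts dimethyl H3K9 product captured on neutravidin plate; 0% = median of DMSO wells and 100% = 0.3 times that DMSO median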
# Target sequence (Q9H3R0 1-420 limits assumed): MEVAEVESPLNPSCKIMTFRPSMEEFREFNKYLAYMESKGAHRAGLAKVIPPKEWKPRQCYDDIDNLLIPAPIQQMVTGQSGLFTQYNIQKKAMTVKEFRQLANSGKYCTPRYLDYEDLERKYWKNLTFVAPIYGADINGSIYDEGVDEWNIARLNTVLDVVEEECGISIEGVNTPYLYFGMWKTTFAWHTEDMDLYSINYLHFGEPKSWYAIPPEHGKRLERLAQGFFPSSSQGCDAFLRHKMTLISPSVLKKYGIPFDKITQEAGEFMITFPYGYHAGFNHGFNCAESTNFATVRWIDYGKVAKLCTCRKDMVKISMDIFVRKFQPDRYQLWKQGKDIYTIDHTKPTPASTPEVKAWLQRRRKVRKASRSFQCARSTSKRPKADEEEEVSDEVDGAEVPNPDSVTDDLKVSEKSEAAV
# * hit, by the source's call; u = inconclusive; x = no result shown; ! = a repeat was not active.
SMILES,MIN6 prolif,ALR H2O2 inh,Exocytosis inh,PfM18AAP inh,SMARCA2 activ,JMJD2C inh
O=C(N1CCOCC1)N1CCN(c2nc(-c3ccccc3)cs2)CC1,-2,x,-7,13,6,22
N#CC1=C(N)NC(=S)C(C(N)=O)C1c1ccc(Cl)cc1Cl (configuration not stated),-7,24,99*,30*,6,5
Cc1ccc(CNC(=O)Nc2ccc(F)cc2)n1C,x,-7,0,31*,1,-1
Cn1cnc([N+](=O)[O-])c1SCC(=O)NN,-1,88*,-2,7,3,-4
Cc1oc2c(c(C)nn2-c2ccccc2)c(=O)c1Cl,x,x,x,x,1,x
CCOc1ccc(NC(=O)c2cnccn2)cc1,-3,-8,1,-8,6,0
Nn1c(SCC(=O)Nc2nccs2)nnc1C1CC1,-1,99*,10,10,3,4
CN1CCN(S(=O)(=O)c2ccc(N3CCN(c4ccc(O)cc4)CC3)c([N+](=O)[O-])c2)CC1,-7,98*,-2,x,-5,-1
CC(C)C[C@@H]1COc2cccc(NC3CC3)c2S(=O)(=O)N1,x,x,x,x,-1,x
Cc1ccc2c(c1)C1CS(=O)(=O)N(C3CCCC3)CN1C2 (configuration not stated),x,x,x,x,-1,x
O=S(=O)(Nc1nc2ccccc2nc1Cl)c1ccc(Cl)cc1,0,0,-2,-4,-2,-3
CN(C)c1ccc(/C=N/NC(=O)CNC(=O)c2ccncc2)cc1,-2,98*,12,9,-2,-5
CCCCn1c(=O)[nH]c2c(oc3ccccc32)c1=O,-5,21,-7,0,0,6
Cc1ccc(S(=O)(=O)Nc2cc(C)c(O)c(S(=O)(=O)c3ccc(C)cc3)c2)cc1,1,21,9,-16,-3,-1
C/C=C/C(=O)Nc1nnc(-c2ccccc2C)s1,-1,98*,1,3,2,3
O=C(c1ccc(CS(=O)Cc2ccccc2Cl)o1)N1CCN(C2CCCCC2)CC1 (configuration not stated),4,98*,2,-5,-4,3
CCOc1ccc(-c2nc(-c3cccs3)c(CC(=O)O)s2)cc1OC,-4,89*,-1,-11,6,-1
Cc1ccc(-c2nnc(SCc3ccc([N+](=O)[O-])cc3)n2-c2ccccc2)cc1,x,x,x,x,-4,x
C=CCOc1c(Br)cc(CNn2cn[nH]c2=S)cc1OC,-3,92*,-3,17,-2,-38
COC(=O)[C@]12C[C@H](CC(=O)N3CCCCC3)C(=O)N(CCc3ccc(OC)c(OC)c3)C1=C[C@H](C(C)C)O[C@@H]2C1CC1,x,x,x,x,-1,x
CCN(CC)S(=O)(=O)c1ccc(NC(=O)CSc2ncnc3ccccc23)cc1,0,98*,1,3,-3,-5
C=CCn1c(C)cc(C2=NNC(=NC(C)(C)C)SC2)c1C,0,99*,-6,8,-6,-13
COc1cccc(N2C(=O)C3CCCN3C2c2ccc(N(C)C)cc2)c1 (configuration not stated),0,95*,0,-6,6,-3
CCOc1c(C)cc(-c2ncccc2O)cc1C,-2,92*!,1,9,4,18
O=C1CSC(c2cccnc2)N1c1ccc(Cl)cc1 (configuration not stated),-2,99*,-14,0,0,-14
SMILES,MIN6 prolif,ALR H2O2 inh,Exocytosis inh,PfM18AAP inh,SMARCA2 activ,JMJD2C inh
CC(=O)N1CCc2cc(S(=O)(=O)NC3CCN(C(=O)CCl)CC3)ccc21,x,x,x,x,5,x
O=C(CSCc1ccc(Cl)cc1)Nc1cccc(C(=O)Nc2ccccc2C(=O)O)c1,-1,98*,-2,1,-3,10
Cc1nc2ccc(NC(=O)c3cc(F)cc(F)c3)cc2c(=O)[nH]1,x,x,x,x,-5,x
O=C(CSc1nnc(-c2cccnc2)n1C1CCCCC1)NC1CCCCCC1,x,x,x,x,2,x
C=CCNC(=O)c1onc(CSc2ccc(C)c(C)c2)c1C(=O)O,1,98*,6,-2,3,3
O=C(Nc1c(F)cc(F)cc1Br)c1cc(-c2ccccc2)on1,-2,x,0,1,0,11

# High-throughput results deposited in PubChem BioAssay by several laboratories.
